Each structure is given as a SMILES string. Results filed as inconclusive are left out. The source made the active and inactive calls. Unless noted, the call rests on the fitted dose curve; in most records, active means well fitted curve in the direction sought with a large enough effect in the repeat runs; inconclusive means weak or mixed curves; inactive means no such curve, though single readings can be large; an effect the other way counts as inactive or inconclusive.

Experiment [1] can be described thus: qHTS assay to identify small molecule agonists of the estrogen receptor beta (ER-beta) signaling pathway - cell viability counter screen (AID 1259380). Further: nearly all actives have a fitted effect of over 30% in size. Further: potency means the concentration at half of the fitted maximal effect. A digest of the protocol: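 Measured: luminescence from CellTiter-Glo after 30 min at room temperature, added to wells already read for the LiveBLAzer FRET reporter (2 hr substrate); ER-beta-UAS-bla HEK293T cells had 16 hr compound treatment at 37C, 5% CO2.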

The target in experiment [2] is Androgen receptor (Homo sapiens) (UniProt P10275). The experiment is described as follows: qHTS assay to identify small molecule agonists of the androgen receptor (AR) signaling pathway in the presence of an antagonist (AID 1259381; calls by dose curve; further: nearly all actives have a fitted effect of over 15% in size). In short, it runs like this: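 Luminescent ONE-Glo read, 30min at room temperature, follows 16hr compound exposure (15 concentrations) of MDA-kb2 cells at 37C, 0% CO2, with nilutamide added at 3.0uM final.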

A short description of experiment [3]: qHTS assay to identify small molecule antagonists of the estrogen receptor beta (ER-beta) signaling pathway - cell viability counter screen (AID 1259382). Further: nearly all actives have a fitted effect of over 55% in size. Further: potency means the concentration at half of the fitted maximal effect. A digest of the protocol:
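Readout: luminescence, CellTiter-Glo, same wells as bla assay. System: ER-beta-UAS-bla GripTite HEK293T, 2% charcoal-stripped FBS. Exposure: compounds plus 1nM 17-beta-estradiol, 16 hr, 37C.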

The target of experiment [4] is Estrogen receptor (Homo sapiens) (UniProt P03372). The experiment is described as follows: qHTS assay to identify small molecule agonists of the estrogen receptor alpha (ER-alpha) signaling pathway in the presence of an antagonist (AID 1259383; calls by dose curve; further: top concentration of the series differs between compounds; nearly all actives have a fitted effect of over 15% in size). A digest of the protocol: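 Quantitative HTS confirmation: compounds titrated at 15 concentrations onto estrogen-deprived VM7Luc4E2 cells carrying a four-ERE luciferase construct, with ICI-182,780 present at 10.0nM final. Signal is luminescence after 22hr exposure.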

Experiment [5] can be described thus: qHTS assay to identify small molecule agonists or antagonists of the thyroid stimulating hormone receptor (TSHR) signaling pathway - wild type cell line counter screen (AID 1259384; calls by dose curve). A digest of the protocol: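 Wild-type Hek293 cells, 800/well, 18 h at 37C, then compound with Ro20-1724 for 30 min RT. cAMP by HTRF (cAMP-d2/anti-cAMP cryptate), 1 h RT, fluorescence read. 15 concentrations, triplicates.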

Experiment [6] deals with Thyrotropin receptor (Homo sapiens) (UniProt P16473). Kind of experiment: qHTS assay to identify small molecule antagonists of the thyroid stimulating hormone receptor (TSHR) signaling pathway (AID 1259385; calls by dose curve; further: nearly all actives have a fitted effect of over 20% in size; further: potency means the concentration at half of the fitted maximal effect). A digest of the protocol: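 TSHR-HEK293 cells (800/well) plated 18 h, then compounds with Ro20-1724 and TSH at 1.5 ng/mL final, 30 min at room temperature. cAMP quantified by HTRF (cAMP-d2/anti-cAMP-cryptate, 1 h); 15 concentrations in triplicate.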

Experiment [7] is described as follows: qHTS assay to identify small molecule agonists of the estrogen receptor alpha (ER-alpha) signaling pathway in the presence of an antagonist - cell viability counter screen (AID 1259386).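 Further: cells exposed to compounds for 22 h at 37 °C before the viability read; nearly all actives have a fitted effect of over 30% in size.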 Further: potency means the concentration at half of the fitted maximal effect. A digest of the protocol:
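The test measures whether compounds kill ER-alpha reporter cells (VM7Luc4E2) under antagonist co-treatment (ICI-182,780, 10.0nM). Fluorescence from CellTiter-Fluor is read after a 22hr exposure.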

Experiment [8] concerns the target Progesterone receptor (Homo sapiens) (UniProt P06401). The experiment is described as follows: qHTS assay to identify small molecule agonists of the progesterone receptor (PR) signaling pathway (AID 1346784; calls by dose curve; further: nearly all actives have a fitted effect of over 30% in size). In short, it runs like this: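 Compounds were tested for PR agonism in HEK 293T cells bearing a beta-lactamase gene under UAS control. Treatment lasted 16 hr at 37C; signal came from fluorescence of a FRET substrate.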

The nature of experiment [9]: qHTS assay to identify small molecule antagonists of the TGF-beta/Smad signaling pathway - cell viability counter screen (AID 1346824). Further: nearly all actives have a fitted effect of over 50% in size. A digest of the protocol:
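SBE-bla HEK 293T cells, incubated overnight, then compound plus 0.25 ng/mL TGF-beta1 (stock added) for 5 hr at 37 C. Viability was read in the same wells by CellTiter-Glo luminescence after 30 min at room temperature.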

Experiment [10] can be described thus: qHTS assay to identify small molecule agonists of the TGF-beta/Smad signaling pathway - cell viability counter screen (AID 1346829). Further: top concentration of the series differs between compounds; nearly all actives have a fitted effect of over 45% in size. In short, it runs like this:
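Compound-treated SBE-bla HEK 293T cells (5 hr, 37 C) were assessed for viability with CellTiter-Glo in parallel with the reporter read.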

Experiment [11] can be described thus: qHTS assay to identify small molecule agonists of the TGF-beta/Smad signaling pathway (AID 1346859; active means well fitted activation curve with a large enough effect in the signal ratio in the repeat runs, not every such curve was filed as active; the % refers to the signal ratio; further: series mostly up to about 77 µM). A digest of the protocol:
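Each well held 4,000 SBE-bla HEK 293T cells incubated overnight before compound addition; 5 hr later the cleavable FRET substrate went on for 2 hr at room temperature, and fluorescence was read at two emissions.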

The nature of experiment [12]: qHTS assay to identify small molecule agonists of the androgen receptor (AR) signaling pathway in the presence of an antagonist - cell viability counter screen (AID 1259379). Further: nearly all actives have a fitted effect of over 25% in size. Further: potency means the concentration at half of the fitted maximal effect. A digest of the protocol: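 MDA-kb2 viability measured by CellTiter-Fluor fluorescence in the same wells as the luciferase signal; nilutamide 3.0uM final; 15-point compound titration; 16 hr at 37C.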

The target of experiment [13] is Thyrotropin-releasing hormone receptor (Homo sapiens) (UniProt P34981). Kind of experiment: qHTS assay to identify small molecule antagonists of the thyrotropin-releasing hormone receptor (TRHR) signaling pathway (AID 1346877; active means well fitted inhibition curve with a large enough effect in the repeat runs, not every such curve was filed as active; further: series mostly up to about 51 µM). A digest of the protocol:
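Overnight-plated (18 h, 37 °C) HEK293 cells expressing TRHR were dye-loaded 2 h, treated with compound, then stimulated with TRH at 1 nM final. Fluorescence intensity was captured every second for 3 min.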

For experiment [14], the target named is Progesterone receptor (Homo sapiens) (UniProt P06401). Kind of experiment: qHTS assay to identify small molecule antagonists of the progesterone receptor (PR) signaling pathway (AID 1346795; active means well fitted inhibition curve with a large enough effect in the signal ratio in the repeat runs, not every such curve was filed as active; the % refers to the signal ratio). In short, it runs like this: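 In HEK293T cells bearing the PR-UAS-bla reporter, compound effects on promegestone-driven (1 nM) beta-lactamase expression are assessed after 16 hr using a fluorescent FRET substrate incubated 2 hr at room temperature.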

The nature of experiment [15]: qHTS assay to identify small molecule antagonists of the progesterone receptor (PR) signaling pathway - cell viability counter screen (AID 1346798). Further: series mostly up to about 92 µM; nearly all actives have a fitted effect of over 50% in size. A digest of the protocol:
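Following a 4 hr attachment, PR-UAS-bla HEK293T cells in charcoal-stripped FBS medium were exposed to compounds with R5020 for 16 hr; CellTiter-Glo was added and luminescence read after 30 min at room temperature.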

Experiment [16] addresses Thyrotropin-releasing hormone receptor (Homo sapiens) (UniProt P34981). The experiment is described as follows: qHTS assay to identify small molecule agonists of the thyrotropin-releasing hormone receptor (TRHR) signaling pathway (AID 1346891; calls by dose curve; further: series mostly up to about 58 µM). A digest of the protocol: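 Screening of agonists relied on calcium signalling in HEK293 cells expressing human TRHR: dye loading 2 h at 37 °C preceded compound addition and a 3-min fluorescence time course.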

The nature of experiment [17]: qHTS assay to identify small molecule agonists of the progesterone receptor (PR) signaling pathway - cell viability counter screen (AID 1346799; calls by dose curve; further: nearly all actives have a fitted effect of over 45% in size). In short, it runs like this:
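Here, 3,000 PR-UAS-bla HEK293T cells per well were treated with compounds for 16 hr after a 6 hr preincubation at 37C and 5% CO2; cell viability is the CellTiter-Glo luminescence signal.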

Thyrotropin-releasing hormone receptor (Homo sapiens), sequence (P34981 whole entry, looked up): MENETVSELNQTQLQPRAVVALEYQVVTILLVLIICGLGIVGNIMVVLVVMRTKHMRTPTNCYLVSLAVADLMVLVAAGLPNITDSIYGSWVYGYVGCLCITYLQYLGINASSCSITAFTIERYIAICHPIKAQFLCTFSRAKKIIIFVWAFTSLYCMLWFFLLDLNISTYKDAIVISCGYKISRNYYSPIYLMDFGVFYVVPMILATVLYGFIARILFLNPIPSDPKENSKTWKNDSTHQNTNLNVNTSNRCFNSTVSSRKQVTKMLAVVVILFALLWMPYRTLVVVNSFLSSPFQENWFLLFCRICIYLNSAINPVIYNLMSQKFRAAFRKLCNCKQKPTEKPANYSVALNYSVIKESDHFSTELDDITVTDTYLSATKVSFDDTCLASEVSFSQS
Thyrotropin receptor (Homo sapiens), sequence (P16473 whole entry, looked up): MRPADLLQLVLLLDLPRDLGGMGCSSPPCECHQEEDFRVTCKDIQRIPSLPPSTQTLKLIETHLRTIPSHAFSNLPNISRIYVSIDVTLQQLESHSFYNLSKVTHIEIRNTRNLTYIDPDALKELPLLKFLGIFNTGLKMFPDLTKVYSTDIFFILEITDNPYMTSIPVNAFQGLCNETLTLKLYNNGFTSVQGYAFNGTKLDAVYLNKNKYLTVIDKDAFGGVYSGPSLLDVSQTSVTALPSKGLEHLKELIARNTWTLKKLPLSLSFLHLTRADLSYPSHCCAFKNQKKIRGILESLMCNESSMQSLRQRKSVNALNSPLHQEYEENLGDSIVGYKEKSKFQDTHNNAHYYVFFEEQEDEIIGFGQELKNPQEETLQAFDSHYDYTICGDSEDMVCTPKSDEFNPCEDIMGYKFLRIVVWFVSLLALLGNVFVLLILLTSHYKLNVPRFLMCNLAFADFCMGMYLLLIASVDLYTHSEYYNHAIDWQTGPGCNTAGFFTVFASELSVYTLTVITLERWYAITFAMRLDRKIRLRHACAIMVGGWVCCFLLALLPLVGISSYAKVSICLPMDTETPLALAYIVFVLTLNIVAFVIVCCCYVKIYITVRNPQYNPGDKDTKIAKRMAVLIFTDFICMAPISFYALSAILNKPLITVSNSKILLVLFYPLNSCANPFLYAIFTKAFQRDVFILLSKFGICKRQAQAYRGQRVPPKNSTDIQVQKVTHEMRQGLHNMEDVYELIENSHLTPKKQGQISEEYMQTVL
Progesterone receptor (Homo sapiens), sequence (P06401 whole entry, looked up): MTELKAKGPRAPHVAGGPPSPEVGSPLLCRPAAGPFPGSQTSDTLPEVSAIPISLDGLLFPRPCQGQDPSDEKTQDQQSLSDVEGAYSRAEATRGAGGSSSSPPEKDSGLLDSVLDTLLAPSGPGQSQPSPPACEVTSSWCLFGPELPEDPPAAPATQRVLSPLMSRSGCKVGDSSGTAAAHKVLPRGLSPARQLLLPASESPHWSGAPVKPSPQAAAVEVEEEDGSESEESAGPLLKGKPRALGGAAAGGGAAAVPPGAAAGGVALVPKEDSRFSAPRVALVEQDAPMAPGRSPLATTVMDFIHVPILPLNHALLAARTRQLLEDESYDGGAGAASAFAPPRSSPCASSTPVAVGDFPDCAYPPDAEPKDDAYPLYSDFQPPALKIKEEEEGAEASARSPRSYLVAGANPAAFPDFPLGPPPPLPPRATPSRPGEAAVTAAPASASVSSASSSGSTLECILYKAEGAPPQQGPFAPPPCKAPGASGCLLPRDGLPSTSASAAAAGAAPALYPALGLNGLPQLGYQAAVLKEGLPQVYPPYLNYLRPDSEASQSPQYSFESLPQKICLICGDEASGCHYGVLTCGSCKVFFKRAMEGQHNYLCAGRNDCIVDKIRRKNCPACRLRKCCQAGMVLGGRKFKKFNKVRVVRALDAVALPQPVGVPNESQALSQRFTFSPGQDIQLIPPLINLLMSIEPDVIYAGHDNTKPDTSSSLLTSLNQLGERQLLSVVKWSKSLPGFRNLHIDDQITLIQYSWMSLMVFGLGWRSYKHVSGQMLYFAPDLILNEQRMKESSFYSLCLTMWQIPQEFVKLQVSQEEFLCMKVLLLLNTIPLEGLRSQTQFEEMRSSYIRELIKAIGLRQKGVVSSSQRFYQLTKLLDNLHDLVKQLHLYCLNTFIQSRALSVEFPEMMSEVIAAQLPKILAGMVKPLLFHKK
Estrogen receptor (Homo sapiens), sequence (P03372 whole entry, looked up): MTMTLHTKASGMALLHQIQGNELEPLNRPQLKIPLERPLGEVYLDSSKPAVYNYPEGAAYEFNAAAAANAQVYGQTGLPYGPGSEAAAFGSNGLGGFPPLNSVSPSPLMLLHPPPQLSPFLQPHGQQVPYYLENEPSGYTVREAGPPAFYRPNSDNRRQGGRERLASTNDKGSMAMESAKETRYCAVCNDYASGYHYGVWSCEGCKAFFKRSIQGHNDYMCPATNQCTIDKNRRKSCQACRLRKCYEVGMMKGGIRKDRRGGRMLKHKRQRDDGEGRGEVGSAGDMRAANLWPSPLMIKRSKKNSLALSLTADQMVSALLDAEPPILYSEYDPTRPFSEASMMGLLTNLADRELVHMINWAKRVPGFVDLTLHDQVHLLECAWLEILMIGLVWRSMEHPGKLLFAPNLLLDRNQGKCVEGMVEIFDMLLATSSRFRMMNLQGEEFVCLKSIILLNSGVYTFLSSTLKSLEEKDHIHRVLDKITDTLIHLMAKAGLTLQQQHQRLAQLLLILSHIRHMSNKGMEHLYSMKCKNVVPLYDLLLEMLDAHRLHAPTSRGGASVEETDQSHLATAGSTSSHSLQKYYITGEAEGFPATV
Androgen receptor (Homo sapiens), sequence (P10275 whole entry, looked up): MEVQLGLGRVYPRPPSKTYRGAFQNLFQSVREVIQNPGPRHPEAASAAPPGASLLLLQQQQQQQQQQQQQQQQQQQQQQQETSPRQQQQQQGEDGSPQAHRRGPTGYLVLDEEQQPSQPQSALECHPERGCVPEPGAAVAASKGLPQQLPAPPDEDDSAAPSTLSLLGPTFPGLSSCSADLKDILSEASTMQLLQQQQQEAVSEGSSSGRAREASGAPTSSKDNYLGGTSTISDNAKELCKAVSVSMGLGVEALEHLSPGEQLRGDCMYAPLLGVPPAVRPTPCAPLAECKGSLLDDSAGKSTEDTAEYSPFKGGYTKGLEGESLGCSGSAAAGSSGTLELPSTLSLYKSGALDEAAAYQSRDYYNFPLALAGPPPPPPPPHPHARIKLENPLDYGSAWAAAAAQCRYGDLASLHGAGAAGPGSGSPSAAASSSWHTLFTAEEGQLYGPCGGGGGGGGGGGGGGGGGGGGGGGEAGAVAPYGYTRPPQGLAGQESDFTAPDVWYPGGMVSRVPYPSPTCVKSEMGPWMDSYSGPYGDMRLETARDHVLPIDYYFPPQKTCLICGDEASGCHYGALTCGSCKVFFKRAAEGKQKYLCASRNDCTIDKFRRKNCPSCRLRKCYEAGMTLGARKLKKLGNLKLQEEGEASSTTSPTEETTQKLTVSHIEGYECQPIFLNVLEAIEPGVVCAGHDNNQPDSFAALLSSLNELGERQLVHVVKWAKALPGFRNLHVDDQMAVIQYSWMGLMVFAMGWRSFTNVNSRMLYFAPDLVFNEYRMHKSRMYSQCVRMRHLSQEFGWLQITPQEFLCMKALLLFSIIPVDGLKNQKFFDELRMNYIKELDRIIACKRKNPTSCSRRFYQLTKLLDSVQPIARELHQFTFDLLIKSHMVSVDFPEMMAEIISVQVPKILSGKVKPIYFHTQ

Consider `CNCCCN1c2ccccc2CCc2ccccc21`, for which the Potency is 23.7 µM (active) in experiment [1], 23.7 µM (active) in experiment [3] and 29.8 µM (active) in experiment [6]. Besides, the Potency entry in experiment [2], in [4], in [5], in experiment [7], in [8] and in [9] was “inactive” throughout. Further, the Potency entry in [11] is “inactive”. For the same compound, in experiment [10], the call was inactive.

As for `CCCCCCCCCCCCCCOS(=O)(=O)O`, the Potency entry in experiment [12], in experiment [4], in [5], in experiment [7], in [8] and in experiment [9] was “inactive” throughout. Also, the results for the Potency in [1] and in experiment [3] were 30.6 µM (active) and 61.1 µM (active), respectively. Further, the compound was called inactive in experiment [10] and in [13].

Take `Nc1ccc(S(=O)(=O)Nc2ccccc2)cc1`: the Potency result in [12], in experiment [1], in experiment [3], in experiment [5], in experiment [6] and in experiment [8] was “inactive” each time. Moreover, the Potency entry in experiment [14], in experiment [15], in experiment [9], in experiment [11] and in [16] was “inactive” throughout. The compound was classed as inactive in experiment [10] and in experiment [13].

For the compound `CCCCC(CC)COC(=O)CCCCCCCCC(=O)OCC(CC)CCCC` (stereo not given), the Potency result in experiment [12], in [1], in experiment [3], in experiment [4], in experiment [6] and in experiment [8] was “inactive” throughout. Besides, the Potency result in experiment [14], in experiment [17] and in experiment [16] was “inactive” in each case. Besides, the result in [10] and in experiment [13] was inactive.

Regarding `Cn1c(=O)cc(Oc2ccc(F)cc2F)c2cnc(NCC(C)(C)O)nc21`, the Potency entry in experiment [12], in experiment [1], in [3], in experiment [4], in [8] and in experiment [9] was “inactive” in each case. Further, the Potency entry in experiment [11] was “inactive”. Further, in experiment [10], the compound was classed as inactive.

For the compound `CN(C)CCN(Cc1ccc(Cl)cc1)c1ccccn1`, the Potency result in experiment [12], in [5], in experiment [6], in experiment [7], in experiment [8] and in [14] was “inactive” each time. Besides, the Potency entry in experiment [17], in [9], in [11] and in experiment [16] was “inactive” throughout. Also, the Potency in [1] is 33.5 µM (active). The result in experiment [10] and in [13] was inactive.

In the case of `O=C(O)c1ccco1`, the Potency result in experiment [12], in experiment [1], in experiment [3], in [4], in experiment [5] and in experiment [6] was “inactive” each time. Further, the Potency entry in [8], in experiment [14] and in experiment [11] was “inactive” in each case. Besides, the compound was classed as inactive in experiment [10] and in experiment [13].

Regarding `Cc1oc2c(NC(=O)c3c(Cl)cccc3Cl)cccc2c1C(C)(C)O`, the Potency in experiment [12] was 21.7 µM (active); in [1] it was 30.6 µM (active). The Potency entry in [4], in experiment [5], in experiment [6], in experiment [7], in experiment [15] and in experiment [9] was “inactive” throughout. Besides, the Potency entry in experiment [11] and in experiment [16] was “inactive” in each case. In addition, the outcome in experiment [10] and in [13] was inactive.

On to `CCOc1ccc(N=Nc2ccc(/C=C/c3ccc(N=Nc4ccc(OCC)cc4)cc3S(=O)(=O)O)c(S(=O)(=O)O)c2)cc1`, for which the values for the Potency in [12] and in [7] were 21.4 µM (active) and 38 µM (active), respectively. Moreover, the Potency entry in [1], in [3], in experiment [5], in experiment [6], in [8] and in experiment [14] was “inactive” throughout. Besides, the Potency result in [15], in experiment [17], in experiment [9], in experiment [11] and in experiment [16] was “inactive” each time. The call in experiment [10] and in experiment [13] was inactive.

As for `C=C(C)C(=O)OCCO`, the Potency entry in [12], in [1], in experiment [4], in experiment [5], in [6] and in experiment [7] was “inactive” in each case. Moreover, the Potency entry in [14], in experiment [15], in experiment [17], in [9] and in experiment [16] was “inactive” each time. The result in [10] and in experiment [13] was inactive.

As for `CCCCCCCC#N`, the Potency result in experiment [12], in experiment [1], in experiment [3], in [5], in experiment [6] and in [7] was “inactive” throughout. Besides, the Potency result in experiment [8], in experiment [15], in experiment [9], in experiment [11] and in experiment [16] was “inactive” in each case. Also, the outcome in experiment [10] and in [13] was inactive.

For the origin of these results see PubChem BioAssay (Tox21).
